Measurements from PubChem BioAssay (NCI).
This is part of a sample that, as a whole, favours compounds with a hit. Of some 83,000 tested, about 20% had one in any assay.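 Treatment: one concentration, 48 hours, 96-well format. Scoring: percent growth, with anything below 10 considered active.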 The source made the active and inactive calls.

Legend:
Test in all cases: NCI-60 one-dose screen, 48 h (100 = growth as untreated, 0 = no growth, -100 = all killed)
Conditions in all cases: 10 µM
SR leukemia = system: SR leukemia
RPMI-8226 leukemia = system: RPMI-8226 leukemia
OVCAR-8 ovarian = system: OVCAR-8 ovarian
OVCAR-5 ovarian = system: OVCAR-5 ovarian
OVCAR-4 ovarian = system: OVCAR-4 ovarian
SK-OV-3 ovarian = system: SK-OV-3 ovarian
IGROV1 ovarian = system: IGROV1 ovarian
OVCAR-3 ovarian = system: OVCAR-3 ovarian
HS 578T breast = system: HS 578T breast
NCI/ADR-RES ovarian = system: NCI/ADR-RES ovarian

Measured: growth

COc1ccc(N(C)c2ncnc3occ(C)c23)cc1
inactive: OVCAR-5 ovarian 28.1% | OVCAR-4 ovarian 40.2% | SK-OV-3 ovarian 19.9% | HS 578T breast 110%
active: SR leukemia -36.1% | RPMI-8226 leukemia -36.1% | OVCAR-8 ovarian -21.9% | IGROV1 ovarian -11.1% | OVCAR-3 ovarian -39.9% | NCI/ADR-RES ovarian -16.2%

COc1cc(/C=C/c2cc(/C=C/c3ccc(O)c(OC)c3)n(C(=O)Nc3ccc(C)cc3)n2)ccc1O
active: SR leukemia -14.7% | RPMI-8226 leukemia -14.5% | OVCAR-8 ovarian -2.98% | SK-OV-3 ovarian -29.1% | IGROV1 ovarian 4.76% | OVCAR-3 ovarian -34.1% | HS 578T breast -16%
inactive: OVCAR-5 ovarian 20.5% | OVCAR-4 ovarian 16.1% | NCI/ADR-RES ovarian 20.5%

O=C1CC(=O)N(C(=O)c2nn(-c3ccc(Cl)cc3)cc2O)N1
active: SR leukemia -31.9% | RPMI-8226 leukemia -8% | OVCAR-3 ovarian -4.11%
inactive: OVCAR-8 ovarian 30.1% | OVCAR-5 ovarian 65.2% | OVCAR-4 ovarian 34.1% | SK-OV-3 ovarian 40.7% | IGROV1 ovarian 34.4% | HS 578T breast 121% | NCI/ADR-RES ovarian 33.6%

O=C(Cn1cc(CO)nn1)Nc1nc2ccccc2s1
inactive: SR leukemia 100% | RPMI-8226 leukemia 107% | OVCAR-8 ovarian 99.4% | OVCAR-5 ovarian 101% | OVCAR-4 ovarian 108% | SK-OV-3 ovarian 104% | IGROV1 ovarian 97.8% | OVCAR-3 ovarian 101% | HS 578T breast 109% | NCI/ADR-RES ovarian 101%

CNC(=O)c1c(I)c(NC(C)=O)c(I)c(C(=O)O)c1I
inactive: SR leukemia 104% | RPMI-8226 leukemia 110% | OVCAR-8 ovarian 103% | OVCAR-5 ovarian 113% | OVCAR-4 ovarian 111% | SK-OV-3 ovarian 104% | IGROV1 ovarian 115% | OVCAR-3 ovarian 111% | HS 578T breast 110% | NCI/ADR-RES ovarian 103%

CN(C)CCCOc1ccccc1NC1=C(Cl)C(=O)C(Nc2ccccc2OCCCN(C)C)=C(Cl)C1=O
inactive: HS 578T breast 10.8% | NCI/ADR-RES ovarian 78.5%
active: SR leukemia -4.17% | RPMI-8226 leukemia -40.3% | OVCAR-8 ovarian -84.3% | OVCAR-5 ovarian -60.1% | OVCAR-4 ovarian -98.7% | SK-OV-3 ovarian -24.3% | IGROV1 ovarian -44.8% | OVCAR-3 ovarian -90.5%

C=C(C)[C@@H]1CC[C@]2(COCCC#N)CC[C@]3(C)[C@H](CC[C@@H]4[C@@]5(C)Cc6c([nH]c7ccccc67)C(C)(C)[C@@H]5CC[C@]43C)[C@@H]12
inactive: SR leukemia 94.7% | RPMI-8226 leukemia 86.1% | OVCAR-8 ovarian 107% | OVCAR-5 ovarian 89.3% | OVCAR-4 ovarian 88.5% | SK-OV-3 ovarian 100% | IGROV1 ovarian 105% | OVCAR-3 ovarian 93.9% | HS 578T breast 90.6% | NCI/ADR-RES ovarian 98.1%

O=C(Nc1ccc2c(O)cc(S(=O)(=O)O)cc2c1)c1ccc([N+](=O)[O-])cc1
inactive: SR leukemia 60.9% | RPMI-8226 leukemia 92.9% | OVCAR-8 ovarian 88.9% | OVCAR-5 ovarian 101% | OVCAR-4 ovarian 103% | SK-OV-3 ovarian 82.7% | IGROV1 ovarian 102% | OVCAR-3 ovarian 104% | HS 578T breast 103% | NCI/ADR-RES ovarian 100%

O=C(Nc1ccc(OS(=O)(=O)c2ccccc2)cc1)C1CCCCC1
inactive: SR leukemia 47.2% | RPMI-8226 leukemia 76.4% | OVCAR-8 ovarian 94.6% | OVCAR-5 ovarian 100% | OVCAR-4 ovarian 102% | SK-OV-3 ovarian 95.6% | IGROV1 ovarian 106% | OVCAR-3 ovarian 95% | HS 578T breast 103% | NCI/ADR-RES ovarian 88.3%

O=C1c2ccccc2C(=O)c2c1ccc(C(Br)Br)c2[N+](=O)[O-]
active: SR leukemia -32% | RPMI-8226 leukemia -7.34% | OVCAR-4 ovarian -23.9% | IGROV1 ovarian -55% | OVCAR-3 ovarian -84%
inactive: OVCAR-8 ovarian 43.1% | OVCAR-5 ovarian 49.7% | SK-OV-3 ovarian 88.1% | HS 578T breast 103% | NCI/ADR-RES ovarian 50.3%

NS(=O)(=O)c1ccc(Br)cc1
inactive: SR leukemia 106% | RPMI-8226 leukemia 108% | OVCAR-8 ovarian 105% | OVCAR-5 ovarian 97.6% | OVCAR-4 ovarian 104% | SK-OV-3 ovarian 80.8% | IGROV1 ovarian 100% | OVCAR-3 ovarian 114% | HS 578T breast 110% | NCI/ADR-RES ovarian 97.7%

Cc1ccc(S(=O)(=O)N(C)CCCCCC(=O)O)cc1
inactive: SR leukemia 101% | RPMI-8226 leukemia 113% | OVCAR-8 ovarian 103% | OVCAR-5 ovarian 101% | OVCAR-4 ovarian 106% | SK-OV-3 ovarian 112% | IGROV1 ovarian 99.4% | OVCAR-3 ovarian 106% | HS 578T breast 108% | NCI/ADR-RES ovarian 98.6%

Cc1cc(C(C#N)c2ccc(Cl)cc2)c(Cl)cc1NC(=O)c1cc(I)cc(I)c1O (stereo not given)
inactive: SR leukemia 27.6% | RPMI-8226 leukemia 13.8% | OVCAR-8 ovarian 53.4% | OVCAR-5 ovarian 87.8% | OVCAR-4 ovarian 82.6% | SK-OV-3 ovarian 85.2% | IGROV1 ovarian 51.7% | OVCAR-3 ovarian 32.6% | HS 578T breast 26% | NCI/ADR-RES ovarian 21.1%
